Laboratory results taken from ChEMBL document CHEMBL1961873, “Compounds: GSK PKIS; Assays: Nanosyn kinase panel” (2012).

What was measured:
[1] = biological target: Rho-associated protein kinase 1 (Homo sapiens) (UniProt Q13464); details: at 1 µM;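 also: reported values are mean percent inhibition of ROCK1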
[2] = biological target: Rho-associated protein kinase 2 (Homo sapiens) (UniProt O75116); details: at 0.1 µM
[3] = biological target: Rho-associated protein kinase 2 (Homo sapiens) (UniProt O75116); details: at 1 µM
[4] = biological target: Ribosomal protein S6 kinase alpha-1 (Homo sapiens) (UniProt Q15418); details: at 0.1 µM
[5] = biological target: Ribosomal protein S6 kinase alpha-1 (Homo sapiens) (UniProt Q15418); details: at 1 µM
[6] = biological target: Ribosomal protein S6 kinase alpha-3 (Homo sapiens) (UniProt P51812); details: at 0.1 µM
[7] = biological target: Ribosomal protein S6 kinase alpha-3 (Homo sapiens) (UniProt P51812); details: at 1 µM
[8] = biological target: Ribosomal protein S6 kinase alpha-2 (Homo sapiens) (UniProt Q15349); details: at 0.1 µM
[9] = biological target: Ribosomal protein S6 kinase alpha-2 (Homo sapiens) (UniProt Q15349); details: at 1 µM
[10] = biological target: Ribosomal protein S6 kinase alpha-6 (Homo sapiens) (UniProt Q9UK32); details: at 0.1 µM
[11] = biological target: Ribosomal protein S6 kinase alpha-6 (Homo sapiens) (UniProt Q9UK32); details: at 1 µM
[12] = biological target: T1, Serine/threonine-protein kinase Sgk1 (Homo sapiens) (UniProt O00141); details: at 0.1 µM
T1 sequence (whole entry): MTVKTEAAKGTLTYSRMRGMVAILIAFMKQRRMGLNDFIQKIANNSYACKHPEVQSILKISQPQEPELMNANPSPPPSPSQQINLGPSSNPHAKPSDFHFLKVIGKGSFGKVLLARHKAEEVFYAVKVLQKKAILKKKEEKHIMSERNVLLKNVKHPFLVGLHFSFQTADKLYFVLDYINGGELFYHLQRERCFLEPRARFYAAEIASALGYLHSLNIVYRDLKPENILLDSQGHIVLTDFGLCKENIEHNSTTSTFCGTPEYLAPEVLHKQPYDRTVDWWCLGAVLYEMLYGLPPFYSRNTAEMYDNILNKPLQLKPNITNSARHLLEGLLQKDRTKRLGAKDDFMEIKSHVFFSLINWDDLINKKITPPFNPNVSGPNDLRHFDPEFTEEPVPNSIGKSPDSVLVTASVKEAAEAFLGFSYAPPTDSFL

[13] = biological target: T1, Serine/threonine-protein kinase Sgk1 (Homo sapiens); details: at 1 µM
[14] = biological target: T2, Serine/threonine-protein kinase Sgk2 (Homo sapiens) (UniProt Q9HBY8); details: at 0.1 µM
T2 sequence (whole entry): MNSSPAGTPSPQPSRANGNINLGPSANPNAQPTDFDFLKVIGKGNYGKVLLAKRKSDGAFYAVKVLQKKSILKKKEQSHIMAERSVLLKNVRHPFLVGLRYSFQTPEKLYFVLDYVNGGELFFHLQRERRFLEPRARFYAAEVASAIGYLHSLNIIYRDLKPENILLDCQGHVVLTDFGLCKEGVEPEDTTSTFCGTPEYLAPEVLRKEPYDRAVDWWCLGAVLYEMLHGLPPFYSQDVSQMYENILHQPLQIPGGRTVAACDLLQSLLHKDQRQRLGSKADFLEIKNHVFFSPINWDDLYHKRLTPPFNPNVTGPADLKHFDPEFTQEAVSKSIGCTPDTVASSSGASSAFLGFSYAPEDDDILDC

[15] = biological target: T2, Serine/threonine-protein kinase Sgk2 (Homo sapiens); details: at 1 µM
[16] = biological target: T3, Serine/threonine-protein kinase Sgk3 (Homo sapiens) (UniProt Q96BR1); details: at 0.1 µM
T3 sequence (whole entry): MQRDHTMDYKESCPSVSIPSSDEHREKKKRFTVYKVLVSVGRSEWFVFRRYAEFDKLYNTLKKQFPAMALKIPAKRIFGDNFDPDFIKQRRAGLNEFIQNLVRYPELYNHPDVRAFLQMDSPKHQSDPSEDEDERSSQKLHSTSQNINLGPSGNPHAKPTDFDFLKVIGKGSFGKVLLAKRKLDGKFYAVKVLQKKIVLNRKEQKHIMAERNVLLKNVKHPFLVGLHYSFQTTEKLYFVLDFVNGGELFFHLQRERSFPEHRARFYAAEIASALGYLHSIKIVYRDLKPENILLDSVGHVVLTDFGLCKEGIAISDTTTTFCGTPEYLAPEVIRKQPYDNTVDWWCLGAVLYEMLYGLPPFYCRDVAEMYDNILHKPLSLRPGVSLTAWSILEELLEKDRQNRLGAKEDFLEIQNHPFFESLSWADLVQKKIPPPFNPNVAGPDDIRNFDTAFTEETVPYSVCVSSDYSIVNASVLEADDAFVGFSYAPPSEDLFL

[17] = biological target: T3, Serine/threonine-protein kinase Sgk3 (Homo sapiens); details: at 1 µM
[18] = biological target: 5'-AMP-activated protein kinase catalytic subunit alpha-1 (Homo sapiens) (UniProt Q13131); details: at 0.1 µM
[19] = biological target: 5'-AMP-activated protein kinase catalytic subunit alpha-1 (Homo sapiens) (UniProt Q13131); details: at 1 µM
[20] = biological target: 5'-AMP-activated protein kinase catalytic subunit alpha-2 (Homo sapiens) (UniProt P54646); details: at 0.1 µM;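 also: mean inhibition measured on the AMPK complex of alpha2, beta1 and gamma1 subunits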
Sequence of 5'-AMP-activated protein kinase catalytic subunit alpha-2 (Homo sapiens) (P54646 whole entry, looked up): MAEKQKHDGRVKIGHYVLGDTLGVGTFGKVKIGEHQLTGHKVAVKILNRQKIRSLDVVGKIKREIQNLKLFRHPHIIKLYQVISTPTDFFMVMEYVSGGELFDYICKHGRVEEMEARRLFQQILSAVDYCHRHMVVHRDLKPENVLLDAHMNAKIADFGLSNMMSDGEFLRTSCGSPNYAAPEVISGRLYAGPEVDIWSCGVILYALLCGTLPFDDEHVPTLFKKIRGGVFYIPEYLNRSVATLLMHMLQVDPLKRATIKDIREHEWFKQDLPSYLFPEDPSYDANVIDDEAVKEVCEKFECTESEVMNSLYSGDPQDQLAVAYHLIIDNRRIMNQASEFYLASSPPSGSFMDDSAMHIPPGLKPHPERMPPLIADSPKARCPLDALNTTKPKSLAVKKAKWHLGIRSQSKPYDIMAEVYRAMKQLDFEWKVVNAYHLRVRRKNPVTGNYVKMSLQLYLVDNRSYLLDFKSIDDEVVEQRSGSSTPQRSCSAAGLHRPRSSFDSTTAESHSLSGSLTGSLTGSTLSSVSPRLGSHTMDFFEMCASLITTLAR

Sequence of 5'-AMP-activated protein kinase catalytic subunit alpha-1 (Homo sapiens) (Q13131 whole entry, looked up): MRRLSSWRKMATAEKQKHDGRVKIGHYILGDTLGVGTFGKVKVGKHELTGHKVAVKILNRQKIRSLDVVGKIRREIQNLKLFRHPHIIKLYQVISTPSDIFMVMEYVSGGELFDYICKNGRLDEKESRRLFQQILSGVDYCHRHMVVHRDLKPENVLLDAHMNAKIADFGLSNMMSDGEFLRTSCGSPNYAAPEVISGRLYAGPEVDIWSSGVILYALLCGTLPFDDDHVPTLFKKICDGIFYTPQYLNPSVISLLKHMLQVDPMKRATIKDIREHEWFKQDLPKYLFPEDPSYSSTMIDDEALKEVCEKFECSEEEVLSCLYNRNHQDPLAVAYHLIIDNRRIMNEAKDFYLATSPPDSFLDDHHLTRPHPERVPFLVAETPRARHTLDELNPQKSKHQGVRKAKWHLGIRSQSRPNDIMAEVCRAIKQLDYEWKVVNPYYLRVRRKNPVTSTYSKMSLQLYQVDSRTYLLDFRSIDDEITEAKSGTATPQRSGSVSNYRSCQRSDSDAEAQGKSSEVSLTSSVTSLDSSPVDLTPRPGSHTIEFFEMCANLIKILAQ
Sequence of Ribosomal protein S6 kinase alpha-6 (Homo sapiens) (Q9UK32 whole entry): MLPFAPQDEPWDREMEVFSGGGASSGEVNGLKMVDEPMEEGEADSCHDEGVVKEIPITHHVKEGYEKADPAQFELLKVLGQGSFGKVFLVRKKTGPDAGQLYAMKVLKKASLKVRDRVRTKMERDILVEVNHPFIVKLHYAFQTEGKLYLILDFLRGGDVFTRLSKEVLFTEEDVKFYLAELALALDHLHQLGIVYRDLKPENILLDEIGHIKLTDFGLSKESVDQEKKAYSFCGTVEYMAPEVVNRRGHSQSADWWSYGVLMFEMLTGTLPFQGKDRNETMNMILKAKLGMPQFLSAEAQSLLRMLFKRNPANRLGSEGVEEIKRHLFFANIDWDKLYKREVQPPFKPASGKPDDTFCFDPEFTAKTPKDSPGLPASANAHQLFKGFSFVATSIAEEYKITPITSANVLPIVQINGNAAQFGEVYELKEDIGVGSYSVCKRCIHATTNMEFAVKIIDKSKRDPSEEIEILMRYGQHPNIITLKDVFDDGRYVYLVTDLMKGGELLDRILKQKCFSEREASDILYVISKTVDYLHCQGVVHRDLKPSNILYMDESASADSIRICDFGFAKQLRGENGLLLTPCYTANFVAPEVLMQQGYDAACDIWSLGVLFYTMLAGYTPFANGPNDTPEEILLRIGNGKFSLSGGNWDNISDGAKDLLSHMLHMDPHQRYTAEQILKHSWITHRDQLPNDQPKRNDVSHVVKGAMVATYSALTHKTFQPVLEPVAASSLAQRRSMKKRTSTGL
Sequence of Rho-associated protein kinase 1 (Homo sapiens) (Q13464 2-1354 limits assumed): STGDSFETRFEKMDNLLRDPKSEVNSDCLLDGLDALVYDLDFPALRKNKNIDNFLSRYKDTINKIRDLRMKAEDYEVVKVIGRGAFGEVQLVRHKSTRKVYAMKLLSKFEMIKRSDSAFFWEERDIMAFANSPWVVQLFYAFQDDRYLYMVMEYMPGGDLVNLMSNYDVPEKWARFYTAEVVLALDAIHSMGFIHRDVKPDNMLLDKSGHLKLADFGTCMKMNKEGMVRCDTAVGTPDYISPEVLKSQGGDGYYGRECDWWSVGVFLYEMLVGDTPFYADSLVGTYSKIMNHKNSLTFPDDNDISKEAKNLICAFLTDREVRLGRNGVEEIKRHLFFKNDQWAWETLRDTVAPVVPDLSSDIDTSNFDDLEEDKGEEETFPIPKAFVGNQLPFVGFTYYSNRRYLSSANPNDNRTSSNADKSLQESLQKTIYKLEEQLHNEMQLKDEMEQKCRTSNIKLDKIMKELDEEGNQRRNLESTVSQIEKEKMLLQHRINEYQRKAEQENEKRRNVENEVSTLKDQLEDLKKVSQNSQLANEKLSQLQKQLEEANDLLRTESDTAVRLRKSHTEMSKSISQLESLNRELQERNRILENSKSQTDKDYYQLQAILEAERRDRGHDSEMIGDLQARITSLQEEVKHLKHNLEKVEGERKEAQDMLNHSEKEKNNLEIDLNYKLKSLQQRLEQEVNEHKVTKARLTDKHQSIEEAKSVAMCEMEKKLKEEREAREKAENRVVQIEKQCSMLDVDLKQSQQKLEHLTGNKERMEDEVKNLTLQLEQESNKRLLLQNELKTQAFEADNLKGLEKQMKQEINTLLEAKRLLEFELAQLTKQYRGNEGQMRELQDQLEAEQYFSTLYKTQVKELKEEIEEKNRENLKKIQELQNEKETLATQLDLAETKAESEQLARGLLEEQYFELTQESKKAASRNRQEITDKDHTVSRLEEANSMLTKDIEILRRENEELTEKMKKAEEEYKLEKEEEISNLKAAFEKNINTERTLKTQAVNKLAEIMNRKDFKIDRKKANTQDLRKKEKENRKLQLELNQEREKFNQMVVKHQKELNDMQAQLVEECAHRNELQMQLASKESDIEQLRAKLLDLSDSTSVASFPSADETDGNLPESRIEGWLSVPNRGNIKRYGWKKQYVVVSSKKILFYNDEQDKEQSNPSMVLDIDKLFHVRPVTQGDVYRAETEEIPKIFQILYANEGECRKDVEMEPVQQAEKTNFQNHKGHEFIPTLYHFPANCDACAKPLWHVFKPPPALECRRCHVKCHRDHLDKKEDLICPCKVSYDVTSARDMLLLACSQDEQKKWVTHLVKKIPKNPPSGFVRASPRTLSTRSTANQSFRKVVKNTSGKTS
Sequence of Ribosomal protein S6 kinase alpha-1 (Homo sapiens) (Q15418 whole entry): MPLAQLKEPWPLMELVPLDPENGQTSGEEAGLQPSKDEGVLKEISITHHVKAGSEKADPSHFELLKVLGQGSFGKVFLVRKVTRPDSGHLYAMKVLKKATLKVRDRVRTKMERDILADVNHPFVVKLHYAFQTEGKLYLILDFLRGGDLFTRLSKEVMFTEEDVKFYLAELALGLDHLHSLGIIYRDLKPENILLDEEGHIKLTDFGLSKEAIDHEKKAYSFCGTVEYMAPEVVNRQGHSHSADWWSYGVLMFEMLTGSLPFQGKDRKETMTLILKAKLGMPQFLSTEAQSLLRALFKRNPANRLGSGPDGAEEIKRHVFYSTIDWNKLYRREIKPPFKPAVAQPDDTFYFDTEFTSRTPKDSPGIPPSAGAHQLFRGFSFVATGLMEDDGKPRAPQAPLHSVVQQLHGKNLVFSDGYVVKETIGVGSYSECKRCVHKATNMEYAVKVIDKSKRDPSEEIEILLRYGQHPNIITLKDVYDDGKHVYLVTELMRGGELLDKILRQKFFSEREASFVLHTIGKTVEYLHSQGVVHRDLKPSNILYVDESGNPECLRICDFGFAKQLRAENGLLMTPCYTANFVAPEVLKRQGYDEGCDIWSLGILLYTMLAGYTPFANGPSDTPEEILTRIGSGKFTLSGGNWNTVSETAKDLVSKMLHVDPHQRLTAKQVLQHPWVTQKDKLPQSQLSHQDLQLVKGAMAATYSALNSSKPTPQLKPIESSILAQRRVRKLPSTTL
Sequence of Ribosomal protein S6 kinase alpha-2 (Homo sapiens) (Q15349 whole entry): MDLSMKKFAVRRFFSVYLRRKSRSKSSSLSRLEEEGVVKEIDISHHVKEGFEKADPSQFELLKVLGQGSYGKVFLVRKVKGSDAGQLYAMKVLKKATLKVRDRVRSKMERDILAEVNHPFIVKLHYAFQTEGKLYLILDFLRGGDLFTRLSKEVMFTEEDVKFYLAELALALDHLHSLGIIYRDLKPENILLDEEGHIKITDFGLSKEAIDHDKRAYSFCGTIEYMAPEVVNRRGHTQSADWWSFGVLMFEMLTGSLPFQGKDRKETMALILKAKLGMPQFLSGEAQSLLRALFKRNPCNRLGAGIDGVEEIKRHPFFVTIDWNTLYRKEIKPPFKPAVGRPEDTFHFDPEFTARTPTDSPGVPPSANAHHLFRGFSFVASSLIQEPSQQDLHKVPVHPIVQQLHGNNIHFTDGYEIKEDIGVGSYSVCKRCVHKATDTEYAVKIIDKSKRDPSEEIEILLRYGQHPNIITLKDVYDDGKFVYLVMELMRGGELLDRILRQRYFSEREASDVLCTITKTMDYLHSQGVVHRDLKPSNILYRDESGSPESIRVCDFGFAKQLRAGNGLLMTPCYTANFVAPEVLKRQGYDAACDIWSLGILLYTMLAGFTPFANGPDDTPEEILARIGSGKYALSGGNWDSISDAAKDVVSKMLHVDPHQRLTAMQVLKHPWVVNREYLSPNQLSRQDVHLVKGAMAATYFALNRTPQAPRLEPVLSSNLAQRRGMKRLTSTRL

C#Cc1cccc(Nc2ncnc3ccc(OCCCCNCCS(C)(=O)=O)cc23)c1
inhibition [1]: 2.52% | inhibition [2]: 3.83% | inhibition [3]: 6.92% | inhibition [4]: 3.85% | inhibition [5]: 5.51% | inhibition [6]: 2.14% | inhibition [7]: 3.87% | inhibition [8]: 3.31% | inhibition [9]: 4.55% | inhibition [10]: 1.75% | inhibition [11]: 3.55% | inhibition [12]: 3.74% | inhibition [13]: 5.99% | inhibition [14]: 3.88% | inhibition [15]: 4.33% | inhibition [16]: 3.82% | inhibition [17]: 4.46% | inhibition [18]: 4.2% | inhibition [19]: 6.4% | inhibition [20]: 4.13%

O=C1Nc2ccc(I)cc2C1=Cc1cc(Br)c(O)c(Br)c1
inhibition [1]: 2.32% | inhibition [2]: 2.42% | inhibition [3]: 4.03% | inhibition [4]: 0.5% | inhibition [5]: 2.27% | inhibition [6]: 1.27% | inhibition [7]: 1.7% | inhibition [8]: 2.5% | inhibition [9]: 3.82% | inhibition [10]: 1.37% | inhibition [11]: 3.84% | inhibition [12]: 0.41% | inhibition [13]: 2.04% | inhibition [14]: 1.05% | inhibition [15]: 0.89% | inhibition [16]: 3.3% | inhibition [17]: 1.73% | inhibition [18]: 1.53% | inhibition [19]: 3.41% | inhibition [20]: 6.97%

COC(=O)Nc1nc2ccc(Sc3ccc(NC(=O)Nc4cc(C(F)(F)F)ccc4F)cc3)cc2[nH]1
inhibition [1]: -0.72% | inhibition [2]: 0.53% | inhibition [3]: -0.19% | inhibition [4]: -0.4% | inhibition [5]: 0.24% | inhibition [6]: -0.27% | inhibition [7]: -1.87% | inhibition [8]: 47.7% | inhibition [9]: 2.97% | inhibition [10]: 48.6% | inhibition [11]: 0.24% | inhibition [12]: 0.54% | inhibition [13]: 4.52% | inhibition [14]: 0.41% | inhibition [15]: 0.74% | inhibition [16]: -0.29% | inhibition [17]: 0.03% | inhibition [18]: 0.86% | inhibition [19]: 0.23% | inhibition [20]: -4.11%

COc1ccc2ncn(-c3cc(O[C@H](C)c4ccccc4Cl)c(C(N)=O)s3)c2c1
inhibition [1]: 2.68% | inhibition [2]: 1.42% | inhibition [3]: 2.59% | inhibition [4]: -0.02% | inhibition [5]: 0.44% | inhibition [6]: -1.13% | inhibition [7]: -0.23% | inhibition [8]: 1.47% | inhibition [9]: 1.88% | inhibition [10]: 0.03% | inhibition [11]: 3.6% | inhibition [12]: 2.42% | inhibition [13]: 2.1% | inhibition [14]: 0.49% | inhibition [15]: 2.09% | inhibition [16]: 3.92% | inhibition [17]: 5.77% | inhibition [18]: 2.16% | inhibition [19]: 2.45% | inhibition [20]: 2.54%
